Where two headings read alike, the source gives them in different places. The campaign covered roughly 13,000 compounds. About 3,200 (25%) showed an effect of 50% or more. This is one part of the list.
Tested on: P. falciparum stage V gametocytes
Design: BacTiter-Glo ATP luminescence viability of purified stage V gametocytes in 384-well plates, per cent inhibition versus DMSO
Details: 48 h, 5 µM, inhibitor

Compound | % Inhibition | % Inhibition (% Inhibition)
N#Cc1ccc2c(c1)CCN(CCC1CCC(NC(=O)c3cc4cccc(Cl)c4[nH]3)CC1)CC2 (stereo not shown) [TCMDC-139685] | -1.386% | –
O=C(Nc1cccc(CN2CCN(C(=O)c3cccc(Cl)c3)CC2)c1)c1ccco1 [TCMDC-136322] | -11.21% | –
O=C(NCc1cccs1)[C@H](Cc1ccccc1)Nc1ccnc(NCC2CCCCC2)n1 [TCMDC-134708] | -6.926% | –
CN1CCN(CC(=O)Nc2ccc(-c3ccc(-c4nc5ccccc5[nH]4)cc3)cc2)CC1 [TCMDC-136979] | -9.366% | –
CN(C)c1ccc(N2C(N)=NC(N)=NC23CCCC3)cc1 [TCMDC-123607] | 9.069% | –
Oc1ccc(CCNc2nc(NCc3ccccc3-c3ccc(C(F)(F)F)cc3)nc(NC3CCNCC3)n2)cc1 [TCMDC-133387] | 26.8% | –
CCC[C@@H]([C@@H](CC(C)C)C(=O)N[C@@H](CCCCNC(=O)c1ccccn1)C(=O)Nc1nccs1)N(O)C=O [TCMDC-137550] | 43.83% | –
CCOC(=O)c1ccc(NC(=O)c2ccccc2C(=O)O)cc1 [TCMDC-125804] | 12.67% | –
Cc1[nH]c2ccccc2c1C1=CCN(CCCCC2(C)C(=O)Nc3cccc(F)c32)CC1 (stereo not shown) [TCMDC-140942] | 52.59% | –
COc1ccc(-c2nc(NC(=O)Cc3coc4cc(OC)ccc34)sc2C)cc1 [TCMDC-124497] | 27.62% | –
COc1ccccc1-c1cccc2c(NC(=O)Nc3ccc4nccc(N5CCN(C)CC5)c4c3)ccnc12 [TCMDC-139384] | -27.38% | –
O=C(/C=C/c1ccc(Cl)c(Cl)c1)NCCCCCCN1CCN(C(=O)Nc2cc(Cl)nc(Cl)c2)CC1 [TCMDC-135891] | -18.09% | –
COc1cc2ncnc(Nc3ccc(OCc4ccccc4)c(OCc4ccccc4)c3)c2cc1OC [TCMDC-131922] | -20.12% | –
CC(C)N(CC(=O)c1ccc(O)c(C(=O)O)c1)Cc1ccccc1 [TCMDC-131774] | 0.6957% | –
COc1ccc(CCN(C)CCOc2ccc(NC(=O)c3cccc4cc5ccccc5nc34)cc2)cc1OC [TCMDC-132112] | -28.68% | –
CCCCCCN1CCC(CNCc2cccc(Cl)c2)CC1 [TCMDC-141678] | 45.32% | –
NC(=O)c1cccc(Nc2nccc(Nc3ccc(Oc4ccc5ccccc5c4)cc3)n2)c1 [TCMDC-138600] | -22.11% | –
O=C(Nc1ccc(-c2ccccc2)cc1)Nc1cccc(Cn2cnc(N3CCCNCC3)cc2=O)c1 [TCMDC-133363] | -19.33% | –
CC(C)(C)c1ccc(CNC(=O)c2ccc(CNC3CCC(N)CC3)s2)cc1 (stereo not shown) [TCMDC-140777] | 101.7% | –
Fc1ccc(-c2nc(NCc3cccc(C(F)(F)F)c3)nn2-c2cccc(C(F)(F)F)c2)cc1C(F)(F)F [TCMDC-133542] | -57.69% | –
N#Cc1cccc(NC(=O)Nc2cccc(-c3cccc(-c4nc5ccc(F)cc5[nH]4)c3)c2)c1 [TCMDC-133197] | -38% | –
CC(C)(CNC(=O)C1CCN(CCOCc2ccccc2)CC1)c1nc(-c2ccc(Cl)c(O)c2)c(-c2ccncc2)[nH]1 [TCMDC-141122] | -51.1% | –
COc1cc(NCCCNCc2cn(S(=O)(=O)c3ccccc3)c3ccccc23)nc2ccccc12 [TCMDC-140214] | 73.5% | –

Compound | % Inhibition | % Inhibition (% Inhibition)
O=C(Nc1ccc(Cl)cc1)c1cc(Cl)cc2[nH]c(C(F)(F)F)nc12 [TCMDC-141586] | 55.63% | –
Cc1ccc(F)cc1S(=O)(=O)Nc1ccc(CCN2CCC(N3CCCCC3)CC2)cc1 [TCMDC-134088] | 60.27% | –
Nc1ccc2[nH]cc(C3CCN(CC4CCC(NC(=O)/C=C/c5ccccc5Cl)CC4)CC3)c2n1 (stereo not shown) [TCMDC-140063] | 106.2% | –
Cc1ccc(OCCCCON2C(N)=NC(N)=NC2(C)C)cc1C [TCMDC-131655] | 1.03% | –
O=C(NCCN1CCC(c2ncc(-c3ccccc3)o2)CC1)c1ccc(NC(=O)c2ccc(Cl)cc2)cc1 [TCMDC-138483] | -8.107% | –
Oc1ccc2nc(NCCCc3ccccc3)nc(NCCCc3ccccc3)c2c1 [TCMDC-138382] | 90.22% | –
CN(Cc1cnc2nc(N)nc(N)c2n1)c1ccc(C(=O)NC(CCC(=O)O)C(=O)O)cc1 (stereo not shown) [TCMDC-123832] | – | 33.25%
CC(CN1CCN(C)CC1)C(=O)Nc1cccc(-c2cccc(-c3nc4ccccc4[nH]3)c2)c1 (stereo not drawn) [TCMDC-137141] | 72.32% | –
CCn1ncc(Cl)c1CN(C)S(=O)(=O)c1ccc(Br)cc1 [TCMDC-124902] | 30.97% | –
Cc1cc(-c2nc3ccc(C(=N)N)cc3[nH]2)c(C)cc1-c1nc2ccc(C(=N)N)cc2[nH]1 [TCMDC-137798] | 92.7% | –
NC(N)=NN=CC(=O)Nc1ccc(Cl)c(C(F)(F)F)c1 [TCMDC-137561] | 9.011% | –
CC1(C)CN(CCC2CCC(NC(=O)/C=C/c3ccccc3F)CC2)Cc2ccc(C#N)cc21 (stereo not shown) [TCMDC-139501] | 15.62% | –
CCOC(=O)[C@H](Cc1cc([N+](=O)[O-])c(Oc2ccc(OC)c(Cc3ccc(OC)c(C(C)C)c3)c2)c([N+](=O)[O-])c1)NC(=O)C(F)(F)F [TCMDC-139398] | 36.25% | –
Cc1cc(=O)c(-c2ccc(Oc3cccc(C(F)(F)F)c3)cc2)c(C)[nH]1 [TCMDC-133308] | – | 48.03%
COc1ccc(CCN(C)CCCN2CCC(NC(=O)c3cccc4c(=O)c5ccccc5sc34)CC2)cc1OC [TCMDC-131966] | 103.2% | –
COc1ccc(-c2cnc3[nH]cc(-c4ccc(C(=O)O)cc4)c3c2)cn1 [TCMDC-136213] | 14.9% | –
O=C(Nc1n[nH]c2nc(-c3ccco3)c(Br)cc12)c1ccc(CN2CCCC2)cc1 [TCMDC-141483] | 10.19% | –
Clc1ccc2c(N3CCN(CCN4CCN(c5ccnc6cc(Cl)ccc56)CC4)CC3)ccnc2c1 [TCMDC-125557] | -4.056% | –
CC[C@H]1CN2CC[C@@H]1C[C@H]2[C@H](O)c1cc(N2CCC(O)(c3ccccc3)CC2)nc2ccc(OC)cc12 [TCMDC-141438] | 44.1% | –
CCN(CC)CCNc1ccnc2ccc3ccccc3c12 [TCMDC-131800] | 5.083% | –
COc1ccc2nccc([C@@H](O)CN3CCC(NCc4cnc5c(c4)NC(=O)CS5)CC3)c2c1 [TCMDC-141230] | 6.568% | –
CC(CNC(=O)[C@H]1CNCCN1C(=O)CCCc1ccccc1)c1ccccc1 (stereo partly shown) [TCMDC-141268] | 55.69% | –
CC(C)(C)c1ccc(N2C(N)=NC(N)=NC2(C)C)cc1 [TCMDC-137713] | 2.693% | –

Compound | % Inhibition | % Inhibition (% Inhibition)
Cc1cc(NC(=O)[C@H](CC(C)C)Nc2ccc(C#N)c3ccccc23)ccc1F [TCMDC-136623] | -63.41% | –
CN1CCC(N(Cc2ccc(-c3cnc(NCc4ccccc4)nc3)cc2)S(=O)(=O)c2ccccc2)CC1 [TCMDC-137158] | 31.68% | –
O=C(NCCCCCN1CCC(c2c[nH]c3ccccc23)CC1)Nc1ccc(Br)cc1 [TCMDC-139115] | -28.65% | –
Fc1ccc2ncc(Cl)c(CCN3CCC(NCc4cc5c(cn4)OCCO5)CC3)c2c1 [TCMDC-133446] | 74.26% | –
Nc1nonc1-c1nc2c(-c3cccc(Cl)c3)nccc2n1CCCNC(=O)Cc1ccc(Cl)cc1 [TCMDC-135207] | 32.87% | –
CCCC(CNCc1ccccc1)CNc1cc(=O)c2ccccc2[nH]1 (stereo not shown) [TCMDC-139434] | 43.59% | –
C=Cc1cc(NC(=O)N2CCc3cc(OC)c(C(F)(F)F)cc32)cc(-c2cccnc2)c1 [TCMDC-139030] | -6.517% | –
C#CCCC(=O)Nc1cccc(-c2cccc(-c3nc4ccc(C(F)(F)F)cc4[nH]3)c2)c1 [TCMDC-136856] | 5.566% | –
Cc1ccc(C)c(Cn2ccc3nc(N)nc(N)c32)c1 [TCMDC-137330] | 9.396% | –
CN=C(N)c1ccc(NC(=O)c2ccc(C(=O)Nc3ccc(C(N)=NC)cc3)cc2)cc1 [TCMDC-137214] | -8.132% | –
CCCCCn1c(Sc2ccc(C#N)c([N+](=O)[O-])c2)nnc1-c1cccs1 [TCMDC-135585] | 31.33% | –
Nc1nc(N)c2cc(NS(=O)(=O)c3ccc(-c4ccccc4)cc3)ccc2n1 [TCMDC-135430] | 5.991% | –
CCOC(=O)c1sc(C(C)Nc2ccccc2)nc1-c1ccccc1 (stereo not drawn) [TCMDC-135642] | 18.56% | –
Cc1cc(=O)c(-c2ccc(Oc3cccc(C(F)(F)F)c3)cc2)c(C)[nH]1 [TCMDC-137536] | – | 72.24%
Cc1cccc2nc(-c3cccc(-c4cccc(CNCc5cccc(N)c5)c4)c3)[nH]c12.O=C(O)C(F)(F)F [TCMDC-132928] | 56.62% | –
CC(C)NC(=O)c1cccc(-c2cccc(OCCN3CCSCC3c3ccccc3)c2)c1 (stereo not shown) [TCMDC-134384] | 34.28% | –
O=C(c1ccccc1)C1CC1CN1CC=C(c2c[nH]c3ccccc23)CC1 (stereo not shown) [TCMDC-136771] | -5.765% | –
CCCC(=O)NC(c1cccs1)c1cc(Cl)c2cccnc2c1O (stereo not drawn) [TCMDC-123634] | 68.96% | –
O=C(/C=C/c1ccc(Cl)c(Cl)c1)NCCCCCN1CCC(c2c[nH]c3ccccc23)C(O)C1 (stereo not shown) [TCMDC-139656] | – | -35.83%
CCCc1nc2c(N3CCCN(C(=O)NC4CCCCC4)CC3)cccc2n1Cc1ccccn1 [TCMDC-134632] | -23.2% | –
CC1CCCN(S(=O)(=O)c2cc(Br)cc3c2N(C(=O)C2CC2)CC3)C1 (stereo not drawn) [TCMDC-123872] | 16.45% | –

Source: paper PMC4552634, “A New Set of Chemical Starting Points with Plasmodium falciparum Transmission-Blocking Potential for Antimalarial Drug Discovery” (PLoS ONE, 2015)
